High-throughput results: PubChem, several laboratories
C8 TRAIL sens – caspase-8 TRAIL sensitization | NB7+C8 cells + TRAIL, ATPlite viability luminescence | inhibition (viability loss, TRAIL sensitization), % at 10 µM | 360,000 compounds, 1% hits | AID 624354;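 active = compounds causing at least 50% loss of cell viability in the single-dose screen, relative to plate controls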
HIF-2a inh – HIF-2a inhibition; 786-0 RCC cells HIF-2a reporter, luciferase luminescence, overnight; 360,000 compounds, 0.72% hits; inhibition, % at 18.8 µM;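 active = inhibition of the luminescence signal of 40% or more relative to plate controls, in a single-dose primary screen at 18.75 µM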
TWEAK-Fn14 inh – TWEAK-Fn14 signaling inhibition; inhibition, % at 10 µM; 360,000 compounds, 2% hits; TWEAK-stimulated Fn14 reporter cells, luciferase luminescence, 8 h; in the data active = inhibition above about 50%
TROY signal inh – inhibitors of TROY-dependent NF-kB signaling. Q293 LMP1-TROYcd NF-kB luciferase reporter, 4 h. inhibition, % at 10 µM. 360,000 compounds, 0.98% hits;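 active = compounds whose plate-normalised and pattern-corrected inhibition of the luciferase reporter signal at the single screening dose is 50% or more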
HSP90 refold inh – blocks HSP90-mediated luciferase refolding in reticulocyte lysate; Rabbit reticulocyte lysate, luciferase refolding luminescence, 3 h; inhibition, % at 5.6 µM; 290,000 compounds, 0.91% hits;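 active = inhibition above the screen-wide mean plus 3 SD, computed separately per campaign, cut at about 16% in these data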;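 note: 0% = DMSO wells and 100% = 60 µM geldanamycin wells; inhibitors lower the luminescence because luciferase stays unfolded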
aSyn 5UTR inh – MLPCN primary screen, SNCA 5' untranslated region; alpha-synuclein 5'UTR reporter, inhibitor activity; inhibition, % (tested at 7.5 µM); 300,000 compounds, 0.82% hits; AID 1813; in the data active = inhibition above about 60%;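 note: H4 neuroglioblastoma cells stably carrying SNCA 5'UTR luciferase fusion; 0% = DMSO wells and 100% = positive control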
Mdm2 MdmX conf – confirmation of inhibitors of human Mdm2/MdmX interaction, set 2 | shares compounds with HIF-2a inh | SaOS-2 split-luciferase Mdm2/MdmX complementation, luminescence | inhibition, % at 8 µM | 740 compounds, 99% hits | AID 504601;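 active = mean inhibition of the luminescence signal across two replicates at or above 26 percent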
HIF-2a conf – HIF-2a inhibition, single concentration confirmation. 786-0 RCC cells, HIF-2a luciferase reporter luminescence, overnight. 1,800 compounds, 56% hits. inhibition, % at 18.8 µM. shares compounds with HIF-2a inh;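 active = mean inhibition across four replicates of at least 40 percent at the single tested concentration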
HIF-1a cs – HIF-1a inhibition counter-screen for HIF-2a hits. shares compounds with HIF-2a inh. MiaPaCa-2 HIF-1a luciferase reporter, desferoxamine, overnight. inhibition, % at 18.8 µM. 1,800 compounds, 72% hits. AID 651589;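 active = mean inhibition of the reporter signal across four replicates at the single tested dose of 50% or more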
The depositor's hits bear a star; / = no result shown. Most compounds without a hit are left out; they make up all but 3.9% or so of the library.

SMILES	C8 TRAIL sens	HIF-2a inh	TWEAK-Fn14 inh	TROY signal inh	HSP90 refold inh	aSyn 5UTR inh	HIF-2a conf	HIF-1a cs	others
Cc1ccc(-c2csc3nc(C)n(N)c(=O)c23)o1	-15.3	-265.2	-13.5	-33.1	-2.6	-130.2	/	/
COC(=O)COc1ccc(-c2nccc(-c3ccc(Br)cc3)n2)cc1	-8.4	40.7*	7.5	-1.1	-2.5	18.0	42.8*	7.8
Cc1ccc(S(=O)(=O)NCC(=O)N(CC(=O)NCc2ccco2)Cc2ccco2)cc1	9.9	7.1	2.4	-4.3	0.7	-21.4	/	/
CCCC(=O)NC(c1ccc(OC)cc1)c1ccc2cccnc2c1O (stereo not drawn)	5.0	12.8	14.4	5.5	11.6	129.2*	/	/	Mdm2 MdmX conf=85.7*
Cc1cccc(C)c1NC(=O)C1(C)CN(S(C)(=O)=O)CC(=O)N1CC(F)(F)F (stereo not drawn)	13.2	-1.3	/	/	/	/	/	/
COc1ccc(CN(C(=O)c2ccco2)c2ccc(Br)cc2)cc1OC	-8.1	5.2	-12.1	-2.2	-3.4	-9.8	/	/
O=C(Nc1ccc(S(=O)(=O)N2CCOCC2)cc1)c1cc(-c2ccccc2O)n[nH]1	0.3	16.8	2.8	26.8	3.3	1.3	/	/
CC(=O)Nc1ccc(NC(=O)c2sc3nc4n(c(=O)c3c2C)CCCCC4)cc1	4.5	79.9*	-4.7	10.3	-2.9	76.3*	89.6*	90.0*
Cc1onc(C(=O)N2CCN(c3ccccc3)CC2)c1[N+](=O)[O-]	10.8	-5.3	3.4	9.9	-0.9	-11.5	/	/
CSC(SC)=C(C#N)C(=O)c1ccccc1	10.0	90.2*	-90.7	4.0	1.9	-25.1	88.6*	-5.1
O=S(=O)(Nc1cc(Sc2cccc3cccnc23)c(O)c2ccccc12)c1ccccc1	/	/	/	/	-2.8	-138.9	/	/
Cc1ccc(-n2nnnc2Sc2ccc(S(=O)(=O)NCCN(C)C)cc2[N+](=O)[O-])cc1	18.2	76.8*	97.2*	33.1	7.4	-93.2	18.4	105.5*
COc1cccc2c1C(CO)N1C(C#N)C3CC(C(=O)O)C(C1C2)N3C (stereo not drawn)	59.4*	42.2*	101.7*	51.4*	-7.1	/	7.6	105.9*	Mdm2 MdmX conf=103.5*
Cc1ccc([C@H]2C[C@@H](O)[C@H](n3cc(C4CC4)nn3)CN2C(=O)C2CCCCC2)cc1	2.4	10.6	23.8	-9.1	/	/	/	/
CCOC(=O)c1nnc(-c2ccccc2)nc1Sc1ccccc1Cl	14.7	62.9*	56.7*	33.9	3.8	19.2	10.7	91.5*
COc1ccc(/C=C2/SC(=S)N(CCCC(=O)Nc3ccc(O)cc3)C2=O)cc1	5.4	31.2	-1.7	-21.9	2.0	68.0*	/	/	Mdm2 MdmX conf=102.2*
COc1cccc(-c2ccc3ncnc(NCc4ccc5c(c4)OCO5)c3c2)c1	1.9	-34.9	80.3*	31.3	/	/	/	/	Mdm2 MdmX conf=85.0*
COC(=O)Cc1ccc(NC(=S)N2CCN(c3ccccn3)CC2)cc1	13.9	8.3	-8.1	18.5	0.7	-5.4	/	/
CCOC(=O)CNC(=O)CSc1nnc(NC(=O)c2ccc(C)cc2)s1	88.1*	45.2*	68.4*	-0.7	4.1	73.9*	65.2*	-12.2
COc1ccc(S(=O)(=O)N2CCOCC2)cc1NC(=O)CSc1nnc2n1CCCCC2	-8.5	10.6	12.3	-7.8	/	/	/	/
C#CCN(C[C@@H]1[C@@H](OC(=O)NCCCCCC)[C@@H](OC(=O)NCCCCCC)Cn2c(=O)ccc(=O)n21)S(=O)(=O)c1ccc(C)cc1	89.4*	95.1*	106.5*	88.0*	/	/	90.6*	106.9*
O=CC1=C(c2ccccc2)Oc2ccccc2O1	26.9	45.6*	58.3*	38.0	1.6	-61.8	12.1	106.9*
O=C1NC(=O)C2(CCCC2C(=O)O)N1 (stereo not drawn)	0.2	2.3	6.3	-14.8	/	/	/	/
COc1cccc(NC(=O)c2cc3cccc(OC)c3o/c2=N\O)c1	/	/	/	/	10.7	-80.8	/	/
COC(=O)CCCn1cc(CN2CC(N3CCN(Cc4cccc(C)c4)CC3)CS2(=O)=O)nn1 (stereo not drawn)	-17.0	7.4	6.2	2.5	/	/	/	/
